# In PubChem BioAssay (EPA / NIEHS):
# Results filed as inconclusive are left out. Activity calls are given as the source filed them. The calls were made as follows: active = hit-call score of the fitted dose curve at least 0.9, where 1 is the maximum; inconclusive = response in the unintended direction; inactive = score below 0.9.
# How the values were obtained:
# [1] = molecular target: sheep Cyclooxygenase-1 (Cox1), PTGS1 (gene 443551) (UniProt P05979); assay: NVS_ENZ_oCOX1: NovaScreen (NVS) Enzymatic Assay for sheep Cyclooxygenase-1 (Cox1) (AID 2283239);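 also: actives reduce cyclooxygenase activity so potencies are for inhibitors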
# Outline: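 Tested in duplicate at 25 uM, then in concentration series if active, against seminal vesicle extract from sheep. Enzyme activity was measured colorimetrically at 0.66 hour and normalised to DMSO.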
# [2] = test system: rat Monoamine Oxidase, MAO-A, Central (MAOAC), gene 29253; assay: NVS_ENZ_rMAOAC: NovaScreen (NVS) Enzymatic Assay for rat Monoamine Oxidase, MAO-A, Central (MAOAC) (AID 2283243);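 also: potency refers to inhibition seen as signal drop below DMSO baseline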
# Outline: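 Steps: rat brain protein extract dosed with test chemical (25 uM, duplicate, primary); incubated 1.5 h; radiolabelled product separated from substrate and counted. Signal loss versus DMSO scored as inhibition.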
# Sequence of sheep Cyclooxygenase-1 (Cox1), PTGS1 (gene 443551) (P05979 whole entry, looked up): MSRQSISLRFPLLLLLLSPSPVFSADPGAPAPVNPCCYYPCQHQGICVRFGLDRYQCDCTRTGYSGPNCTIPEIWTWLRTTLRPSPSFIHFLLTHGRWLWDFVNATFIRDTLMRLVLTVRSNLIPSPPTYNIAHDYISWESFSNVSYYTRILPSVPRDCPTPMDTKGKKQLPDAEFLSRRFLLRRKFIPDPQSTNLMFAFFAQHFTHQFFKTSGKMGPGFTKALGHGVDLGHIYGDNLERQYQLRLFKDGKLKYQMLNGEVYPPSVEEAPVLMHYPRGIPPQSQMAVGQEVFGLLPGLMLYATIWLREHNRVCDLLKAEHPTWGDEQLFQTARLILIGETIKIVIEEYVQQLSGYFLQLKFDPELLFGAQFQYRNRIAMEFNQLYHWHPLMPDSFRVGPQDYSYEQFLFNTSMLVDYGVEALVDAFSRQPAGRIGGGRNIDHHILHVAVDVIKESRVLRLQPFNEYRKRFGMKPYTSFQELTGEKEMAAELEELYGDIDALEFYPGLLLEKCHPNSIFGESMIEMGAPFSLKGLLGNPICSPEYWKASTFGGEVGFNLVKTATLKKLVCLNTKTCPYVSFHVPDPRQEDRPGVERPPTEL
structure (smiles),measurement,setting,value
COc1cc(OC)nc(NC(=O)NS(=O)(=O)c2ncccc2C(=O)N(C)C)n1,AC50,[1],7.06 µM (active)
CCCCCCCCCl,AC50,[1],0.0723 µM (active)
CCOC(=O)Nc1cccc(OC(=O)Nc2ccccc2)c1,AC50,[1],8.56 µM (active)
same,AC50,[2],5.76 µM (active)
OCc1ccco1,AC50,[1],6.01 µM (active)
CC(=O)C(Cl)C(=O)N(C)C (stereo unspecified),outcome,[1],inactive
